# Data from PubChem BioAssay (EPA / NIEHS).
# Calls of active or inactive are those of the source. How the source made its calls: active means hit-call score of the fitted dose curve at least 0.9, where 1 is the maximum; inactive means score below 0.9.
# Read-out: Macrophage colony-stimulating factor (MCSF), CSF1 (gene 1435)
# Experiment: BSK_hDFCGF_MCSF: BioMAP Diversity Plus: hDFCGF Assay for Macrophage colony-stimulating factor (MCSF) Biomarker Activity (AID 2283060)
# Conditions: primary human foreskin fibroblasts; actives raise or lower the signal
# Method in brief: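 ELISA read-out of M-CSF in human dermal foreskin fibroblast cultures, 24 h after chemical dosing; gain or loss of signal fitted bidirectionally relative to DMSO baseline.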
SMILES,outcome,AC50
CN(c1nccc(=O)[nH]1)C1CCN(c2nc3ccccc3n2Cc2ccc(F)cc2)CC1,inactive,–
CCCCCCCCCCCCCCCC(=O)OC/C=C(C)/C=C/C=C(C)/C=C/C1=C(C)CCCC1(C)C,–,24.7 µM (active)
CC(=O)c1c(C)c([N+](=O)[O-])c(C(C)(C)C)c([N+](=O)[O-])c1C,inactive,–
CC(=O)C1(C)CC2=C(CCCC2(C)C)CC1C (stereo unspecified),–,10.9 µM (active)
Oc1c(Cl)cc(Cl)c(Cl)c1Cc1c(O)c(Cl)cc(Cl)c1Cl,–,1.58 µM (active)
CCN(CC)C(=O)N(CC)CC,inactive,–
CC1(C)C2=CCCC(C)(C)[C@]23CC[C@H]1C3,–,30.2 µM (active)
COc1ccc(CCN2CCC(Nc3nc4ccccc4n3Cc3ccc(F)cc3)CC2)cc1,–,7.49 µM (active)
COc1ccc(OC)c(N=Nc2c(O)ccc3ccccc23)c1,–,5.74 µM (active)
CC(C)(C)CC(C)(C)c1ccc(OCCOCC[N+](C)(C)Cc2ccccc2)cc1,–,6.64 µM (active)
O=C1OC2(c3ccccc31)c1ccc(O)c(Br)c1Oc1c2ccc(O)c1Br,–,20 µM (active)
c1ccc2cc(Nc3ccc(Nc4ccc5ccccc5c4)cc3)ccc2c1,inactive,–
C1=CC2C3C=CC(C3)C2C1 (stereo unspecified),inactive,–
O=C1c2ccccc2C(=O)c2c(O)ccc(O)c21,–,1.38 µM (active)
C=CC(C)(O)CCC=C(C)C (stereo unspecified),inactive,–
C=C(C)C(=O)OCCOCCOCCOCCOC(=O)C(=C)C,inactive,–
CS(=O)(=O)OCCCCOS(C)(=O)=O,inactive,–
CCCCN(CCCC)C(=O)N(CCCC)CCCC,–,9.49 µM (active)
Cc1cc(CCC(=O)OCCOCCOCCOC(=O)CCc2cc(C)c(O)c(C(C)(C)C)c2)cc(C(C)(C)C)c1O,inactive,–
CC(CN=Cc1ccccc1O)N=Cc1ccccc1O (stereo unspecified),inactive,–
C=C(C)C(=O)OCC(CC)(COC(=O)C(=C)C)COC(=O)C(=C)C,–,23.4 µM (active)
CS(=O)(=O)c1ccc(C2=C(c3ccccc3)C(=O)OC2)cc1,inactive,–
CCC(C)c1cc([N+](=O)[O-])cc([N+](=O)[O-])c1OC(=O)OC(C)C (stereo unspecified),–,6.2 µM (active)

# Read-out: not listed separately
# Experiment: BSK_hDFCGF_SRB: Viability Assessment in the BioMAP Diversity Plus: hDFCGF Assay (AID 2283061);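 further: cells exposed to compound for 24 h before the read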
# Conditions: primary human foreskin fibroblasts
# Method in brief: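 Primary human foreskin fibroblasts; 24 h post-dose; fixed 10% TCA, stained 0.1% SRB, A560 read; total protein as overt cytotoxicity measure; curves fit bidirectionally vs DMSO control.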
SMILES,outcome,AC50
CN(c1nccc(=O)[nH]1)C1CCN(c2nc3ccccc3n2Cc2ccc(F)cc2)CC1,inactive,–
CCCCCCCCCCCCCCCC(=O)OC/C=C(C)/C=C/C=C(C)/C=C/C1=C(C)CCCC1(C)C,inactive,–
CC(=O)c1c(C)c([N+](=O)[O-])c(C(C)(C)C)c([N+](=O)[O-])c1C,inactive,–
CC(=O)C1(C)CC2=C(CCCC2(C)C)CC1C (stereo unspecified),–,11.2 µM (active)
Oc1c(Cl)cc(Cl)c(Cl)c1Cc1c(O)c(Cl)cc(Cl)c1Cl,–,5.15 µM (active)
CCN(CC)C(=O)N(CC)CC,inactive,–
CC1(C)C2=CCCC(C)(C)[C@]23CC[C@H]1C3,–,31.9 µM (active)
COc1ccc(CCN2CCC(Nc3nc4ccccc4n3Cc3ccc(F)cc3)CC2)cc1,inactive,–
COc1ccc(OC)c(N=Nc2c(O)ccc3ccccc23)c1,–,8.26 µM (active)
CC(C)(C)CC(C)(C)c1ccc(OCCOCC[N+](C)(C)Cc2ccccc2)cc1,–,6.6 µM (active)
O=C1OC2(c3ccccc31)c1ccc(O)c(Br)c1Oc1c2ccc(O)c1Br,inactive,–
c1ccc2cc(Nc3ccc(Nc4ccc5ccccc5c4)cc3)ccc2c1,inactive,–
C1=CC2C3C=CC(C3)C2C1 (stereo unspecified),inactive,–
O=C1c2ccccc2C(=O)c2c(O)ccc(O)c21,inactive,–
C=CC(C)(O)CCC=C(C)C (stereo unspecified),inactive,–
C=C(C)C(=O)OCCOCCOCCOCCOC(=O)C(=C)C,inactive,–
CS(=O)(=O)OCCCCOS(C)(=O)=O,inactive,–
CCCCN(CCCC)C(=O)N(CCCC)CCCC,–,10.3 µM (active)
Cc1cc(CCC(=O)OCCOCCOCCOC(=O)CCc2cc(C)c(O)c(C(C)(C)C)c2)cc(C(C)(C)C)c1O,inactive,–
CC(CN=Cc1ccccc1O)N=Cc1ccccc1O (stereo unspecified),inactive,–
C=C(C)C(=O)OCC(CC)(COC(=O)C(=C)C)COC(=O)C(=C)C,–,32.1 µM (active)
CS(=O)(=O)c1ccc(C2=C(c3ccccc3)C(=O)OC2)cc1,inactive,–
CCC(C)c1cc([N+](=O)[O-])cc([N+](=O)[O-])c1OC(=O)OC(C)C (stereo unspecified),–,9.55 µM (active)
